In the supplement of paper PMC6555819 one finds PBM binding z-score data, which are given here for 40 sequences.

One experiment deals with PPARg:RXRa 90nM:30nM, anti-RXR (NR concentration 90 nM, RXRa partner concentration 30 nM). Put plainly: PBM binding z-score (relative to random genomic background probes); higher = stronger binding; sequences stand for … in GC…GCGATTGACAGCGTAGAATGAAGG
An outline of the steps: (§1)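 Binding z-scores take random background probes as their reference. They come from custom Agilent 4×180K protein-binding microarrays incubated 1 h with ligand-free nuclear receptor dimers, with antibodies against each partner (one per run) detecting binding. Scanned fluorescence was regression-normalized.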
TCTTGTAGATCAAGCAGGTTAGGAAAGCCTGAGT returned a PBM binding z-score of 1.62.
On the same count and under the same terms, to ATCTCTAGGTAGAGTTCAGTGAAAGATCGATAGA belongs 1.93; to GCTTGTAGAGCAAGGTTAAGAAAGACTAAGCTAA, 2.03.
On the same count and under the same terms, for CAAACTAGGTCAAATGTCAAAGTCGAGCCAACCA the value was 10.8.
The same measure, in the same setting: for TCATATAGGTATAGGTGAAAGTCGAACGATATGA the value was 3.05; for CAAACTAGGTCAAGAGATCAAAGTCCGCTTCCCG, 6.68.
CCTGCTAGGTCAATCGTCAGCTAAAGCAGCTCGC returned a PBM binding z-score of 1.39.
Still for that read-out and setting: to CGTCAAAGTTCAAGGTAACGTGACAGAAAGCAGC belongs 3.9.
Still for that read-out and setting: for ATCGAAACGTCGAGGTGAGTATAGAGAAAGGGAA the value was -0.335.
On the same count and under the same terms, for AGCGAAAGGTCGTGAGGTGAGTATACAGAAAGGC the value was 3.25.
In turn, CGAACTAGGGCATTGACAGGACAGTGAATAGTAA gave a PBM binding z-score of 1.83.
Sequence CGGACTGGGGCAAGGTTACCATAACGCACAGCCA registered a PBM binding z-score of 4.2.
On the same count and under the same terms, for AGCATGAGGTTACCAAAGATCAGGGAAACGCTTG the value was 1.07.
Still for that read-out and setting: to CTAGCAAGGTGAACAAGGTCGTTGATTACTATTC belongs 0.796.
On the same count and under the same terms, to CTACTAAGGTGAACAAGGTCGTTGATTACTATTC belongs 1.06.
On to CGTCCAAGGTCAAAGTTCAGTGAAGAGATGACGG, for which the PBM binding z-score was determined as 8.24.
The same measure, in the same setting: to TCTTGTAGATCAATAGAGGGTAAGAAAGTGCGCT belongs 2.29; to ATCGAAAGGTCGTGAGGTGCGTATACAGAAAGGC, 2.4; to CCTATTAGTTGAGCATAAGGGCAACCGAAGCTCG, 0.368.
The same measure, in the same setting: for TCTTGTAGATCAACAGGAGGTTAAAAAAGATCGA the value was 2.31.
Same read-out and setting: for TGAATGAGGTTAAAGTTCAGGGAACGTGGCGTCG the value was 9.05.
With ATCTCTAGGTAAGACTCAATTCAGTGAAGAACGC, the PBM binding z-score was 0.378.
The same measure, in the same setting: to AGTCAAAGTTCATCTAGGTAACGTATGATATGCT belongs 5.74; to GCTATTAGTAGAAAGGGCAACCGAATGATTCTCG, 3.54.
Same read-out and setting: for ATCCAAAGGTCGAAGGTGAGTATACCCACCCGAA the value was 4.33; for TGAATGAGGTTATATGATCAGGGAACGTTGCAAA, 1.45.
Still for that read-out and setting: to CCTAGTTGGTCAGAAGGTCACACACCGGATATGA belongs 3.82; to ATCTCTAGGTAAAAGTTCAGTGAATCCCGAGGAT, 8.39.
As for TCGAGTAGGTTAGTTGGGGCATTCAGCCAACATA, the PBM binding z-score came out at 0.623.
Same read-out and setting: for TCTGCTAGGTCAGTTGGTCAGCTATCGAGCTGCC the value was 1.45.
Still for that read-out and setting: to ACAGACAGGTGATGATGGTAACTCAGGCTATCAT belongs 0.135; to TAGCATAGGTCATTGGGCCAGTATAGTACGCATC, 3.7.
Sequence CCTACTTGGCCAAGGTCATTGATCAGTCAAAGCA showed a PBM binding z-score of 1.41.
The sequence CCAGACAGGTGAGAAGGTCACTCAGCCTCGATTA yielded a PBM binding z-score of 1.98.
ACTAGTAGTTGACTTAGGGCAACCGATACGACGC: the PBM binding z-score was -0.0744.
For the sequence ATCTCTAGGTAAGACTCAGTTCAGTGACGAACGC, the PBM binding z-score was found to be 0.176.
The same measure, in the same setting: to ATATATAGGTTATCGGGTCATTCAGTTTGCGCAT belongs 6.01.
Sequence AGTCAATGTTCACTAGGTAACGTAAGATTCAGCT had a PBM binding z-score of 0.302.
The same measure, in the same setting: for ACTACTTGGTCAGCTGAGGTCACACACAATTCGG the value was 1.7; for TCTCTGAGGACACGAAAGGTCAGAGCTCGACATC, 2.75.

The test system of another experiment is PPARg:RXRa DBDmut IVT, anti-RXR (DBD mutation: RXRa K156A/R161A, NR concentration 270 nM, RXRa partner concentration 90 nM). The experiment is described as above. The method, boiled down:
as §1
TCTTGTAGATCAAGCAGGTTAGGAAAGCCTGAGT: the PBM binding z-score came to 1.57.
For the sequence ATCTCTAGGTAGAGTTCAGTGAAAGATCGATAGA, the PBM binding z-score came out at 0.277.
In turn, GCTTGTAGAGCAAGGTTAAGAAAGACTAAGCTAA registered a PBM binding z-score of 2.64.
Still for that read-out and setting: to CAAACTAGGTCAAATGTCAAAGTCGAGCCAACCA belongs 8.77.
On the same count and under the same terms, to TCATATAGGTATAGGTGAAAGTCGAACGATATGA belongs 2.01.
CAAACTAGGTCAAGAGATCAAAGTCCGCTTCCCG showed a PBM binding z-score of 8.62.
The same measure, in the same setting: to CCTGCTAGGTCAATCGTCAGCTAAAGCAGCTCGC belongs 4.52; to CGTCAAAGTTCAAGGTAACGTGACAGAAAGCAGC, 0.641; to ATCGAAACGTCGAGGTGAGTATAGAGAAAGGGAA, -1.
In turn, AGCGAAAGGTCGTGAGGTGAGTATACAGAAAGGC gave a PBM binding z-score of 0.425.
The same measure, in the same setting: for CGAACTAGGGCATTGACAGGACAGTGAATAGTAA the value was 6.82; for CGGACTGGGGCAAGGTTACCATAACGCACAGCCA, 4.9.
On the same count and under the same terms, to AGCATGAGGTTACCAAAGATCAGGGAAACGCTTG belongs 0.803; to CTAGCAAGGTGAACAAGGTCGTTGATTACTATTC, 2.52.
The same measure, in the same setting: to CTACTAAGGTGAACAAGGTCGTTGATTACTATTC belongs 3.87; to CGTCCAAGGTCAAAGTTCAGTGAAGAGATGACGG, 3.41.
Sequence TCTTGTAGATCAATAGAGGGTAAGAAAGTGCGCT showed a PBM binding z-score of 1.96.
For ATCGAAAGGTCGTGAGGTGCGTATACAGAAAGGC, the PBM binding z-score came out at 0.0193.
For the sequence CCTATTAGTTGAGCATAAGGGCAACCGAAGCTCG, the PBM binding z-score was -0.00699.
Still for that read-out and setting: to TCTTGTAGATCAACAGGAGGTTAAAAAAGATCGA belongs 1.2.
Regarding TGAATGAGGTTAAAGTTCAGGGAACGTGGCGTCG, the PBM binding z-score came out at 2.35.
On the same count and under the same terms, to ATCTCTAGGTAAGACTCAATTCAGTGAAGAACGC belongs 1.93.
Same read-out and setting: for AGTCAAAGTTCATCTAGGTAACGTATGATATGCT the value was 0.872; for GCTATTAGTAGAAAGGGCAACCGAATGATTCTCG, 0.164; for ATCCAAAGGTCGAAGGTGAGTATACCCACCCGAA, 0.6.
On the same count and under the same terms, to TGAATGAGGTTATATGATCAGGGAACGTTGCAAA belongs 1.01.
Regarding CCTAGTTGGTCAGAAGGTCACACACCGGATATGA, the PBM binding z-score came to 1.63.
ATCTCTAGGTAAAAGTTCAGTGAATCCCGAGGAT displayed a PBM binding z-score of 1.99.
TCGAGTAGGTTAGTTGGGGCATTCAGCCAACATA yielded a PBM binding z-score of 2.05.
The same measure, in the same setting: to TCTGCTAGGTCAGTTGGTCAGCTATCGAGCTGCC belongs 2.46; to ACAGACAGGTGATGATGGTAACTCAGGCTATCAT, -0.209; to TAGCATAGGTCATTGGGCCAGTATAGTACGCATC, 1.83.
CCTACTTGGCCAAGGTCATTGATCAGTCAAAGCA came in with a PBM binding z-score of 1.37.
Same read-out and setting: to CCAGACAGGTGAGAAGGTCACTCAGCCTCGATTA belongs 1.76; to ACTAGTAGTTGACTTAGGGCAACCGATACGACGC, -0.00679; to ATCTCTAGGTAAGACTCAGTTCAGTGACGAACGC, 2.2.
The same measure, in the same setting: to ATATATAGGTTATCGGGTCATTCAGTTTGCGCAT belongs 7.55; to AGTCAATGTTCACTAGGTAACGTAAGATTCAGCT, 1.92.
Take ACTACTTGGTCAGCTGAGGTCACACACAATTCGG: the PBM binding z-score was 2.16.
The sequence TCTCTGAGGACACGAAAGGTCAGAGCTCGACATC showed a PBM binding z-score of 1.67.
